Values joined by “and” are separate entries in the source; they are usually repeats but may differ in a detail not shown here. Equal entries are not always repeated. Results filed as inconclusive are left out. Active and inactive are the calls of the source. Unless noted, calls come from the whole dose curve; as a rule, active = well fitted curve in the direction sought with a large enough effect; inconclusive = small, poorly fitted or top-dose-only effect, or another doubt; inactive = no such curve, though single readings can be large; an effect the other way counts as inactive or inconclusive.
Assays:
[1] = target: Cytochrome P450 1A2 (Homo sapiens) (UniProt P05177); assay: p450-cyp1a2 (AID 410; calls by dose curve; note: potency is the fitted concentration of half-maximal effect;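 for activity change, negative = inhibition: -100% = full effect of reference inhibitor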)
How it was run: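 O-Demethylation of luciferin 6' methyl ether by human CYP1A2 is monitored as luciferase luminescence. Substrate sits at Km (100uM); enzyme is 20nM. Values are scaled to 57 uM furafylline as maximal inhibition.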

[2] = target: 3',5'-cyclic-AMP phosphodiesterase 4B (Homo sapiens) (UniProt Q07343); assay: qHTS Assay for Inhibitors of PDE-IV (AID 607; active = well fitted activation curve with a large enough effect in the main read-out, with a control signal flat, not every such curve was filed as active; note: % of control where 0% means no effect)
How it was run: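 Cell-based read-out of cAMP via a modified cyclic nucleotide-gated channel and membrane potential dye (535/590 nm) in HEK293 cells expressing PDE4 endogenously. Compounds tested up to 22.9 uM final; 100 uM RO 20-1724 reference.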

[3] = target: Cytochrome P450 3A4 (Homo sapiens) (UniProt P08684); assay: qHTS Assay for Inhibitors and Substrates of Cytochrome P450 3A4 (AID 884); note: nearly all actives have a fitted effect of over 50% in size; note: potency is the fitted concentration of half-maximal effect; for activity change, negative = inhibition: % is set by controls: 0 for no effect and ±100 for the full control effect
How it was run: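 Luminescent readout of luciferin produced by CYP3A4 (20 nM) dealkylation of Luciferin-PPXE, 25 uM (its KM). NADPH-driven reaction ran 60 min at RT after 10 min compound preincubation; data scaled to 57 uM ketoconazole as 100% inhibition.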

[4] = target: Mitogen-activated protein kinase 10 (Mus musculus) (UniProt Q61831); assay: JNK3 AlphaScreen Assay (AID 530; active = well fitted curve in either direction with a large enough effect, not every such curve was filed as active;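 note: kinase came from lysate of stimulated human HepG2 cells; signal reports phosphorylation of biotinylated GST-cJun 1-79 at Ser73 with 10 µM ATP; % is set by controls: 0 for no effect and ±100 for the full control effect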)
How it was run: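 Activity was read by AlphaScreen after JNK3-containing HepG2 lysate (cytokine pre-activated) phosphorylated biotinylated GST-cJun with 10 uM ATP at room temperature. Phospho-Ser73 cJun antibody with Protein-A acceptor beads provided detection.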

[5] = target: Cytochrome P450 3A4 (Homo sapiens) (UniProt P08684); assay: qHTS Assay for Activators of Cytochrome P450 3A4 (AID 885); note: nearly all actives have a fitted effect of over 65% in size
How it was run: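 Luminescent readout of luciferin formed from 25 uM Luciferin-PPXE (KM level) by 20 nM CYP3A4 in 200 mM KPO4, with 60 min NADPH-driven reaction at room temperature after 10 min compound exposure. Ketoconazole (57 uM) defined 100% inhibition.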

[6] = Cell Viability - BJ (AID 421; calls by dose curve;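 note: potency is the fitted concentration of half-maximal effect; cells exposed to compound for 40 hours at 37 °C before readout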); conditions: BJ fibroblast viability, qHTS
How it was run: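 Cytotoxicity as drop in intracellular ATP (CellTiter-Glo, 20 min RT) after 40 hr compound exposure of BJ fibroblasts at 37 °C. Titrations scaled between DMSO and 100 uM tamoxifen, Hill-fitted for AC50.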

[7] = Cell Viability - MRC5 (AID 434; calls by dose curve;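 note: potency is the fitted concentration of half-maximal effect; cells exposed to compound for 40 hours at 37 °C; potency reflects cytotoxicity seen as loss of intracellular ATP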); conditions: MRC5 lung fibroblast viability, qHTS
How it was run: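 ATP luminescence read-out (CellTiter-Glo, 20 min RT) after 40 hr, 37 °C compound exposure of 1500 MRC5 cells/well. Data normalized to DMSO (basal) and 100 uM tamoxifen (100% inhibition); AC50 from standard Hill equation.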

[8] = Cell Viability - SK-N-SH (AID 435; calls by dose curve;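 note: potency is the fitted concentration of half-maximal effect; compound exposure lasted 40 h at 37 °C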); conditions: SK-N-SH neuroblastoma cell viability qHTS
How it was run: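 CellTiter-Glo ATP luminescence, 20 min RT read; cells pre-plated 5 hr, compound 40 hr at 37 °C, 1500 cells/well, complete medium. Normalized DMSO = 0, 100 uM tamoxifen = 100% inhibition; Hill-fit AC50.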

[9] = Cell Viability - SH-SY5Y (AID 544); conditions: SH-SY5Y neuroblastoma cell viability; viability change, negative = cytotoxic: at 92.2 µM (top of the series);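 note: cells exposed to compound for 40 hours; nearly all actives have a fitted effect of over 55% in size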; note: potency is the fitted concentration of half-maximal effect
How it was run: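 Cells were plated at 1500 per well and allowed 5 hr at 37 °C. Compounds were added across a concentration range and incubated 40 hr at 37 °C. CellTiter-Glo was added for 20 min at room temperature before luminescence reading.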

[10] = Cell Viability - Renal Proximal Tubule (AID 545); conditions: renal proximal tubule cells viability, primary cells of rat origin; activity change, negative = cytotoxicity: at 91.7 µM (top of the series);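 note: cells exposed to compound for 40 hours; nearly all actives have a fitted effect of over 40% in size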; note: potency is the fitted concentration of half-maximal effect
How it was run: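 Rat kidney proximal tubule cells, freshly isolated; 1000 cells/well, 5 hr settle, compound 40 hr 37 °C. CellTiter-Glo 20 min RT, luminescence read. AC50 by standard Hill fit.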

[11] = Cellular Toxicity (caspase-3) HepG2 (AID 654); note: potency is the fitted concentration of half-maximal effect;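 for caspase-3 activation: cells exposed to compound for 16 hours before reading; 0% = DMSO alone and 100% = caspase signal from 100 µM tamoxifen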
How it was run: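 Caspase 3/7 activation in HepG2 is measured as rising luminescence after a 16 hr treatment at 37 °C. Values are scaled between DMSO basal and 100 uM tamoxifen, and AC50 is fitted with the Hill equation.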

[12] = Cellular Toxicity (caspase-3) HUV-EC-C (AID 656)
How it was run: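 Luminescent caspase-3/7 activation (aminoluciferin substrate cleavage) in HUV-EC-C cells after 16 hr compound exposure, 37°C. Signal normalized to DMSO basal and 100 uM tamoxifen as 100%; AC50 from concentration-response fitted with the Hill equation.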

[13] = Cellular Toxicity (caspase-3) Mesangial (AID 660); conditions: mesangial cells, normalized: DMSO 0%, 100 µM tamoxifen 100%; at 91.7 µM (top of the series);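 note: combined caspase 3 and 7 activity read by Caspase-Glo luminescence; cells exposed to compound for 16 h before the caspase read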
How it was run: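 Seed cells derived from normal human renal glomeruli, incubate 5 h, add compounds across concentrations and incubate 16 h at 37 °C. Caspase 3/7 activation is then quantified by luciferase light, with AC50 derived by Hill modeling.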

[14] = Cellular Toxicity (caspase-3) N2a (AID 665); conditions: Potency: caspase-3 activation;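 note: compound exposure lasted 16 h at 37 °C before readout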; note: potency is the fitted concentration of half-maximal effect
How it was run: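 Caspase-3/7 activation, measured as increased luminescence from aminoluciferin release, is quantified in mouse N2a cells exposed to compounds for 16 h. Values are normalized to DMSO and 10 uM staurosporine, with AC50 derived by Hill modelling.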

[15] = Cellular Toxicity (caspase-3) Renal Proximal Tubule (AID 667);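 note: cells exposed to compound for 16 hours at 37 °C before detection; 0% = DMSO basal and 100% = 10 µM staurosporine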
How it was run: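 Luminescent caspase 3/7 signal from peptide-aminoluciferin cleavage measures apoptosis in freshly isolated rat kidney proximal tubule cells after 16 h compound exposure. Concentration-response data are normalized to DMSO and 10 uM staurosporine, and AC50 values come from Hill equation fits.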

[16] = target: Peroxisome proliferator-activated receptor alpha (Homo sapiens) (UniProt Q07869); assay: qHTS assay for small molecule agonists of the peroxisome proliferator-activated receptor alpha (PPARalpha) signaling pathway (AID 651778); conditions: PathHunter PPARalpha complementation, chemiluminescence, 6 h; max response: hits give high values; note: % of control where 0% means no effect
How it was run: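 Enzyme-fragment complementation assay in which ligand-bound PPARalpha translocates and forms an active enzyme that generates chemiluminescence. Cells were plated overnight, exposed to compound for 6 hr at 37 C, and then given detection reagent for 60 min at room temperature.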

[17] = qHTS assay for cell viability of HEK293 cells (AID 743288); conditions: ATP luminescence (CellTiter-Glo), 18 h; max response: hits give low values; note: nearly all actives have a fitted effect of over 50% in size; note: potency is the fitted concentration of half-maximal effect
How it was run: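 ATP luminescence (CellTiter-Glo) reports metabolically competent cell number after parental HEK293 cells, 2,000/well, were treated with DMSO-dissolved compounds for 18 h at 37 C; reagent incubation 30 min, room temperature.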

[18] = NFAT Signaling Pathway (AID 444; active = well fitted curve in either direction with a large enough effect, not every such curve was filed as active;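 note: carbachol stimulus at about its EC50 of 1 µM final; % is set by controls: 0 for no effect and ±100 for the full control effect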); conditions: Jurkat NFAT-bla M1, carbachol, beta-lactamase ratio, 5 h; at 17.2 µM (top of the series) unless noted
How it was run: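 Jurkat cells with NFAT-driven β-lactamase reporter and co-expressed M1 receptor, stimulated with carbachol (final 1 uM, ~EC50), compound titration, 5 h at 37 °C. CCF4 loaded 1 h at RT; 460/530 nm ratio gave %activity and AC50.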

[19] = Stat Signaling Pathway (AID 446; active = well fitted curve in either direction with a large enough effect, not every such curve was filed as active;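 note: ME-180 cervical cancer cells given 40 pM IL-6 alongside compound; SIE-controlled beta-lactamase reporter measured as 460/530 nm FRET emission ratio; % is set by controls: 0 for no effect and ±100 for the full control effect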); conditions: ME-180 (cervical carcinoma) SIE beta-lactamase reporter, IL-6 stimulated, 5 h; at 17.2 µM (top of the series) unless noted
How it was run: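 FRET read-out (405 nm excitation, 460/530 nm emission) of a beta-lactamase reporter under a STAT-inducible element in ME-180 cervical carcinoma cells. Cells with compound receive 40 pM IL-6 for 5 h. Values are normalised to AC90 stimulation and AC90 JAK-inhibitor controls.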

[20] = target: Glucocorticoid receptor (Homo sapiens) (UniProt P04150); assay: GR-GFP Redistribution (AID 450;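 active = compounds whose dose series gives a full or clear partial fitted curve of increased nuclear translocation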; note: potency is the fitted concentration of half-maximal effect)
Chain of Glucocorticoid receptor (Homo sapiens) (P04150 whole entry, looked up): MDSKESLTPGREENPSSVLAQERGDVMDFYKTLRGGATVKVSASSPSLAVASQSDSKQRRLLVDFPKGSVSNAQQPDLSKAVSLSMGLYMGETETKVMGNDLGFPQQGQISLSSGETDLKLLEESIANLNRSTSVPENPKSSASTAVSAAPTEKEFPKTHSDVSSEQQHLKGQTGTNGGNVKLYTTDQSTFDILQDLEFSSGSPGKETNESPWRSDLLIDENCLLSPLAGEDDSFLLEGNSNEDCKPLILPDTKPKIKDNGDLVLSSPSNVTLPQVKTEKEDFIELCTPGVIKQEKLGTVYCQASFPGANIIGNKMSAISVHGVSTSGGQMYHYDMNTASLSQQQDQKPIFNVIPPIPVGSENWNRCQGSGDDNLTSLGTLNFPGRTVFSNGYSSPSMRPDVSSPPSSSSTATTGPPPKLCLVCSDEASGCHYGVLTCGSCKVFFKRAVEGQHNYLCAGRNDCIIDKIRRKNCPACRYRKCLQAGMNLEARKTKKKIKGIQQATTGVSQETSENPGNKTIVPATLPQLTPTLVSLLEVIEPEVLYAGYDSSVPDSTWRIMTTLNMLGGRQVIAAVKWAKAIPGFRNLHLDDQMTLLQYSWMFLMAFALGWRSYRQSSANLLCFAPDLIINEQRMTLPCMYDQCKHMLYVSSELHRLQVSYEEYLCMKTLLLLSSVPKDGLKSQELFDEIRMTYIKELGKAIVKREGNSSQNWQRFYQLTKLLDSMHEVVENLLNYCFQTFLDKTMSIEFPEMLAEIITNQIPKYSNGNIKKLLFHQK

Chain of Peroxisome proliferator-activated receptor alpha (Homo sapiens) (Q07869 whole entry, looked up, the tested form may be a part): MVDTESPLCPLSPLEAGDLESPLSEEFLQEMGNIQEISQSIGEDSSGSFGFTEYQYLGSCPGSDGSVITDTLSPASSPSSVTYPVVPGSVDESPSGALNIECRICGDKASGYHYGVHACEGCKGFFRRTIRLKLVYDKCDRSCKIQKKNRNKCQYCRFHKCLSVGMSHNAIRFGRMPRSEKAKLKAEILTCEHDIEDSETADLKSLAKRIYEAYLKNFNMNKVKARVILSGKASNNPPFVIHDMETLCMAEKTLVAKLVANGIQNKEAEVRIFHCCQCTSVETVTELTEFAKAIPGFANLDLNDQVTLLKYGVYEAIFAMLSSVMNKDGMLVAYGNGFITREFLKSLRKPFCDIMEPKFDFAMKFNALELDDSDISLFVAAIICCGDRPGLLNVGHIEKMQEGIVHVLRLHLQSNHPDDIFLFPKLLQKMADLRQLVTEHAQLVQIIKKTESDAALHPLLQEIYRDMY
Chain of Cytochrome P450 3A4 (Homo sapiens) (P08684 whole entry, looked up): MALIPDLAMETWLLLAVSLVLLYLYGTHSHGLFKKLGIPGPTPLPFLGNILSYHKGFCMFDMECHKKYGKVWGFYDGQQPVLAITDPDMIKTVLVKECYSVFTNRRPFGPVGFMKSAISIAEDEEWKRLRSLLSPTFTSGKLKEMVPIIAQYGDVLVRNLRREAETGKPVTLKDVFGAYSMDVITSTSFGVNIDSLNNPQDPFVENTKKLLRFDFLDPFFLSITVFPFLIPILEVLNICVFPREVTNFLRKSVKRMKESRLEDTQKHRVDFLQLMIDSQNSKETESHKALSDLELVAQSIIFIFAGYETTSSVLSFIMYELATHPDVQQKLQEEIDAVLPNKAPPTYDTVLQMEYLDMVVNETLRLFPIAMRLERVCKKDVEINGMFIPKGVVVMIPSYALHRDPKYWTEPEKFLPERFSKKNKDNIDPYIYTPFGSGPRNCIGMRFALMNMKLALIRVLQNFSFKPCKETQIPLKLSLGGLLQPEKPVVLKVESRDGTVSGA
Chain of Cytochrome P450 1A2 (Homo sapiens) (P05177 whole entry, looked up): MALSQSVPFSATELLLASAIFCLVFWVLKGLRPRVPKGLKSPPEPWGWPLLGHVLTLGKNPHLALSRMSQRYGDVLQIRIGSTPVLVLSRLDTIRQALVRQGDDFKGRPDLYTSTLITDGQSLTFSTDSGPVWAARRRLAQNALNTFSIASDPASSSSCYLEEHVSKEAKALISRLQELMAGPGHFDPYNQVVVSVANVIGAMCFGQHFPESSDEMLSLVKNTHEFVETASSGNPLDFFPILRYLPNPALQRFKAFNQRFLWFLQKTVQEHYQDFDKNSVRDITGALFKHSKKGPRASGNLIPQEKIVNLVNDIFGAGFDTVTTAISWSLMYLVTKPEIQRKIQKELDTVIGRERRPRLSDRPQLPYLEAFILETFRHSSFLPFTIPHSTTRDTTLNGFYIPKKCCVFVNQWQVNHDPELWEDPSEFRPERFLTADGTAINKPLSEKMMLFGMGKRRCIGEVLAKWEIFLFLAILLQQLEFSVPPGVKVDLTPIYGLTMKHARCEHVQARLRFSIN
Chain of 3',5'-cyclic-AMP phosphodiesterase 4B (Homo sapiens) (Q07343 whole entry, looked up): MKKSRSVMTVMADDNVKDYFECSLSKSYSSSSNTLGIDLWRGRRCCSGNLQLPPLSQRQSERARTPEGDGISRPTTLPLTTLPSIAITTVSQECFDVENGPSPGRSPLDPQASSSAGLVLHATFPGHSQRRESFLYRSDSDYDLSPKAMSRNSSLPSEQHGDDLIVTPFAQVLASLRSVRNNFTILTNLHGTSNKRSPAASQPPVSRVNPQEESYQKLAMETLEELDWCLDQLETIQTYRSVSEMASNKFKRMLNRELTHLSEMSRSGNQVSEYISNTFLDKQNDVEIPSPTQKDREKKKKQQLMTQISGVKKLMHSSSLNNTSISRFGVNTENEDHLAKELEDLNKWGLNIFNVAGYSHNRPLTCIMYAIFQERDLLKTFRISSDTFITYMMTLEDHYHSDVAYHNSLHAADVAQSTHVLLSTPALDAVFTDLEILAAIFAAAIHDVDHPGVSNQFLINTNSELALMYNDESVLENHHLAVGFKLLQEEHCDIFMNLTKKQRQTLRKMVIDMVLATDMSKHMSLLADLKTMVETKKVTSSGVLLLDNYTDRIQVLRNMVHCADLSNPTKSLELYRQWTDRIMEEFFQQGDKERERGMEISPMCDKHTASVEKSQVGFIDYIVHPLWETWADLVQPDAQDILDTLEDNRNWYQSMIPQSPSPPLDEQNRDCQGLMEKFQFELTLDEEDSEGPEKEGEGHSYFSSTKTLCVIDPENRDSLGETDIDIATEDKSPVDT

COC(=O)[C@@]1(Cc2ccccc2)[C@H]2c3cc(C(=O)N4CCCC4)n(Cc4ccccn4)c3C[C@H]2CN1C(=O)c1ccccc1
inactive: Potency [1] | Potency [2]
active: Potency [3] 2 µM

CCC[C@@H]1C[C@@]1(CCC)C(NC(=O)c1ccccc1)c1cccc(Cl)c1 (stereo partly drawn)
inactive: Potency [1] | Potency [4] | Potency [5]

COC(=O)[C@@]1(Cc2ccc(OC)cc2)[C@@H]2C(=CC(=O)[C@H]2CC(=O)C(=O)N(C)C)CN1C(=O)c1ccccc1
inactive: Potency [1] | Potency [4] | Potency [5]

COC(=O)[C@@]1(Cc2ccc(OC)cc2)[C@@H]2C(=CC(=O)[C@H]2CC(=O)C(=O)N2CCCC2)CN1C(=O)c1ccccc1
inactive: Potency [1] | Potency [4] | Potency [5]

CCC/C=C(\CCC)C(NS(=O)(=O)c1ccc(Cl)cc1)c1ccc(C(=O)OC)cc1 (stereo not drawn)
active: Potency [1] 3160 nM | Potency [3] 3.98 µM
inactive: Potency [5]

CCc1cccc2nc3c(c([Si](C)(C)C)c12)Cn1c-3cccc1=O
inactive: Potency [4] | Potency [5]
active: Potency [1] 2510 nM

COC(=O)[C@@]1(Cc2ccccc2)[C@H]2c3cc(C(=O)N4CCCC4)n(CC4CC4)c3C[C@H]2CN1C(=O)c1ccccc1
active: Potency [3] 3.16 µM
inactive: Potency [1] | Potency [2] | Potency [5]

CCCC[C@@H]1C[C@H]1C(NC(=O)c1ccco1)c1ccc(Cl)cc1 (stereo partly drawn)
inactive: Potency [3]
active: Potency [1] 794 nM

CCc1cccc2c(-c3ccccc3)c3c(nc12)OCC3
active: Potency [1] 316 nM

CN1[C@H]2CC(OC(=O)[C@H](CO)c3ccccc3)C[C@H]1[C@H]1O[C@H]12 (stereo partly drawn)
inactive: Potency [6] > 92 µM | Potency [7] > 92 µM | Potency [8] > 92 µM | Potency [9] | Potency [10] | Potency [11] | Potency [12] | caspase-3 activation [13] -0.382% and 0.0869% | Potency [14] | outcome [15] | max response [16] -2.4% and 1.32% | max response [17] -2.2% and 1.37%

CCCC[C@@H]1C[C@H]1C(NC(=O)c1ccccc1)c1ccc(-c2ccccc2)cc1 (stereo partly drawn)
inactive: Potency [4] | Potency [5]
active: Potency [1] 501 nM

O=C(/C=C/c1ccc(O)c(O)c1)OC1C[C@](O)(C(=O)O)C[C@@H](O)[C@H]1O (stereo partly drawn)
inactive: Potency [6] > 92 µM | Potency [7] > 92 µM | Potency [8] > 92 µM | Potency [4] | Potency [9] | Potency [10] | Potency [11] | Potency [12] | caspase-3 activation [13] -0.588% and 1.58% | Potency [14] | outcome [15] | Potency [3] | max response [16] -2.67% and 0.743% | max response [17] 5.94% and -3.39%

c1ccc(-c2c3ccccc3nc3[nH]c4ccccc4c23)cc1
inactive: Potency [4] | Potency [5]
active: Potency [1] 501 nM

C=CC(=O)OCC(CO)(COC(=O)C=C)COC(=O)C=C
active: Potency [7] 17.8 µM | Potency [8] 2.02 µM | Potency [9] 1.58 µM | Potency [10] 3.16 µM | Potency [14] 6.31 µM | Potency [17] 5.01 µM and 22.4 µM
inactive: Potency [6] > 92 µM | Potency [4] | Potency [11] | Potency [12] | outcome [15] | max response [16] 1.55% and 0.0188%

CCCCCCCC[N+](CCCCCCCC)(CCCCCCCC)CCCCCCCC
active: Potency [6] 14.5 µM | Potency [7] 10.3 µM | Potency [8] 9.44 µM | Potency [9] 7.94 µM | Potency [10] 10 µM | Potency [11] 12.6 µM | Potency [3] 12.6 µM | Potency [17] 28.2 µM
inactive: Potency [4] | Potency [5] | max response [16] 6.05%

CNc1ccc(O)cc1
inactive: Potency [4] | Potency [11] | Potency [12] | caspase-3 activation [13] -3.33% | Potency [14] | outcome [15] | Potency [5] | max response [16] -6.09%
active: Potency [8] 23.5 µM | Potency [9] 2 µM | Potency [3] 12.6 µM | Potency [17] 35.5 µM

O=C=Nc1ccc(Cc2ccc(N=C=O)cc2)cc1
inactive: Potency [6] > 92 µM | Potency [7] > 92 µM | Potency [8] > 92 µM | Potency [9] | Potency [10] | Potency [11] | Potency [12] | caspase-3 activation [13] -0.349% | Potency [14] | outcome [15] | Potency [5] | max response [16] -0.535% and -0.74% | max response [17] 9.46% and -11.9%

Cc1cccn2c(=O)c3cc(C#N)c(=N)n(Cc4ccncc4)c3nc12
inactive: activity change, negative = inhibition [18] -26.5% | activity, negative = inhibition [19] -5.05% | Potency [20] > 20.6 µM
